Experimental data reported in PubChem BioAssay.
The source made the active and inactive calls. Unless noted, no rule for the calls is given here.

How the values were obtained:
[1] = resazurin metabolic signal in HepG2 cells – cell-based, resazurin fluorescence, 24 h, PK04 Diversity Set, profiling panel (AID 1172); conditions: HepG2 viability, higher = more signal
[2] = budding yeast growth changes without added modifier – OD600, strain BY4716, 24 h, basal condition, primary screen (AID 1173); conditions: S. cerevisiae BY4716 growth, OD600, 24 h; higher = more signal, called active from +8 up or from −8 down
[3] = viability profiling in MM1S myeloma cells – cell-based, resazurin fluorescence, basal, 24 h, PK04 Diversity Set, profiling panel (AID 1174); conditions: higher = more signal, called active from +8 up or from −8 down;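 also: MM1S multiple myeloma cell line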
[4] = biological target: Dihydroorotate dehydrogenase (quinone), mitochondrial (Plasmodium falciparum (isolate 3D7)) (UniProt Q08210); assay: inhibition of P. falciparum DHODH – biochemical, C-terminal His tag, absorbance 600 nm, primary screen (AID 1175); conditions: PfDHODH enzyme, DCIP absorbance 600 nm; higher = more signal, called active from +8 up or from −8 down;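 also: recombinant parasite enzyme with a five histidine tag at its C terminus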
Sequence of Dihydroorotate dehydrogenase (quinone), mitochondrial (Plasmodium falciparum (isolate 3D7)) (Q08210 whole entry, looked up): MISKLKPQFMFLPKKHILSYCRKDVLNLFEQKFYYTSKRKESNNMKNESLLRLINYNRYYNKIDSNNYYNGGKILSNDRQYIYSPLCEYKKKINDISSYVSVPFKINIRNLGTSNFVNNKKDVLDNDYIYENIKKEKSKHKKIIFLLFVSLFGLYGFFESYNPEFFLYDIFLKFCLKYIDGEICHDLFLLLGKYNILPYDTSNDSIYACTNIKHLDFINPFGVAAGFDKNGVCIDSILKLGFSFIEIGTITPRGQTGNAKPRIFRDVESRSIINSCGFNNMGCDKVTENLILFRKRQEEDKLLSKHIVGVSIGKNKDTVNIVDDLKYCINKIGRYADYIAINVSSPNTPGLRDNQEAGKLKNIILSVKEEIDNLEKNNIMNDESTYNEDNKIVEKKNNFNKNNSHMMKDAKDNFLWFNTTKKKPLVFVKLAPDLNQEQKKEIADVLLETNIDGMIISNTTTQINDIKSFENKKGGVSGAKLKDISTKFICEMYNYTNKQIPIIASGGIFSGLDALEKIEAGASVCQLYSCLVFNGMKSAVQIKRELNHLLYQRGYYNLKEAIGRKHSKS

[5] = inhibition of PAO1 biofilm formation – strain PAO1, LB-PBS medium, absorbance 600 nm, primary screen (AID 1176); conditions: P. aeruginosa PAO1 growth/biofilm, A600, 12 h; higher = more signal
[6] = growth modulation of vineyard yeast isolate – strain RM11-1a, OD600, basal, 24 h, primary screen (AID 1177);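 also: cultures grown under basal conditions with no added stressor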; conditions: S. cerevisiae RM11-1a growth, OD600, 24 h; higher = more signal, called active from +8 up or from −8 down
[7] = growth of efflux-deficient E. coli DRC39 – strain DRC39, OD650, 24 h, E. coli filamentation inducers, primary screen (AID 1178);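 also: growth measured as culture turbidity by optical density at 650 nm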; conditions: E. coli DRC39 acrAB, higher = more signal, called active from +8 up or from −8 down
[8] = growth of efflux-deficient E. coli DRC39 – strain DRC39, OD650, 48 h, E. coli filamentation inducers, primary screen (AID 1179);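 also: screen aims at cell division blockers that make cells filament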; conditions: E. coli DRC39 delta-acrAB growth, higher = more signal, called active from +8 up or from −8 down
[9] = viability profiling in RPMI8226 myeloma cells – cell-based, resazurin fluorescence, basal, 24 h, PK04 Diversity Set, profiling panel (AID 1180); conditions: higher = more signal;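 also: RPMI8826 multiple myeloma cell line at 5000 cells per well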
[10] = biological target: E3 ubiquitin-protein ligase XIAP (Homo sapiens) (UniProt P98170); assay: small molecules binding XIAP protein – biophysical, small-molecule microarray, fluorescence 635 nm, primary screen (AID 1181); conditions: higher = more signal;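 also: score merges 667 nm emission and signal to noise over triplicate slides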
Sequence of E3 ubiquitin-protein ligase XIAP (Homo sapiens) (P98170 whole entry, looked up, the tested form may be a part): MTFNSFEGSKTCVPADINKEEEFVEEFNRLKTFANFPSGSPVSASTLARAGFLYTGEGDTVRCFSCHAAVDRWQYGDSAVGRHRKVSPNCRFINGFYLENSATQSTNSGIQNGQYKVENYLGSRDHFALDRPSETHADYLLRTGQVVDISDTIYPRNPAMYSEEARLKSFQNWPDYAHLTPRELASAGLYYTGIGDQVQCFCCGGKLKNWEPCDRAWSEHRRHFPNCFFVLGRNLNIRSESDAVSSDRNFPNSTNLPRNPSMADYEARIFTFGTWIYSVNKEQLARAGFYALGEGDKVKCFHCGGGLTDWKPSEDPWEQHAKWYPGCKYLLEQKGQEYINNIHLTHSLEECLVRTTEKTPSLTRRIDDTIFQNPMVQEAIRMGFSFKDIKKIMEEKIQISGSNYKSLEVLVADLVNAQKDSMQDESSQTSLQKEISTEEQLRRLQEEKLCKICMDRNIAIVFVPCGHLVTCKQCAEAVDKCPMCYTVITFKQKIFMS

[11] = system: XIP peptide (Xip251-270) binding; assay: XIP fragment 251-270 binding compounds – biochemical, small-molecule microarray, fluorescence 635/667 nm, 0.1 µg/mL protein, primary screen (AID 1182); conditions: fluorescent protein binding, 635 nm, higher = more signal, called active from +8 up or from −8 down
[12] = system: XIP peptide (Xip251-270); assay: compounds binding XIP fragment 251-270 – biochemical, small-molecule microarray, fluorescence 635/667 nm, 0.5 µg/mL protein, primary screen (AID 1183); conditions: fluorescence 635 nm, higher = more signal
[13] = blood-stage malaria parasite viability loss – strain 3D7, DAPI fluorescence, 100 nL, primary screen (AID 1184);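 also: parasites grown inside human red blood cells in medium with human serum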; conditions: P. falciparum 3D7 growth, 3 d, higher = more signal
[14] = biological target: Homeobox protein Hox-A13 (Mus musculus) (UniProt Q62424); assay: disruptors of Hoxa13 oligonucleotide interaction – biochemical, fluorescence polarization, labeled oligonucleotide, primary screen (AID 1185); conditions: Hoxa13:DNA binding, 15 min, higher = more signal, called active from +8 up or from −8 down
Sequence of Homeobox protein Hox-A13 (Mus musculus) (Q62424 whole entry, looked up): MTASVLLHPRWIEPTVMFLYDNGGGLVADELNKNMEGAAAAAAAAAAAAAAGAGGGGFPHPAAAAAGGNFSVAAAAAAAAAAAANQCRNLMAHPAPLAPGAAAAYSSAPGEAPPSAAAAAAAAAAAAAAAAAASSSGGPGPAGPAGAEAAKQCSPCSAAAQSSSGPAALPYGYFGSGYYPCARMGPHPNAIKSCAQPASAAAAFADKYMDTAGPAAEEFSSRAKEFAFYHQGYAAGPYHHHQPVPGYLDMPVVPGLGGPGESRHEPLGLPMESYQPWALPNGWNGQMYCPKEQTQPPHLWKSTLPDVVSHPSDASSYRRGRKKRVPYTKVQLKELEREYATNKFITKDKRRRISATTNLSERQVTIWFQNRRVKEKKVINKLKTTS

[15] = blockers of DNA damage checkpoint Chk1 activation – imaging, HeLa, hydroxyurea, phospho-Chk1 antibody, percent positive cells, primary screen (AID 1186); conditions: hydroxyurea-induced phospho-Chk1 immunofluorescence imaging, higher = more signal
[16] = blockers of DNA damage checkpoint Chk1 activation – imaging, HeLa, hydroxyurea, phospho-Chk1 nuclear intensity, primary screen (AID 1187); conditions: hydroxyurea-induced phospho-Chk1 immunofluorescence imaging, higher = more signal

| Compound | z-score [1] | z-score [2] | z-score [3] | composite z-score [4] | z-score [5] | z-score [6] | z-score [7] | z-score [8] | z-score [9] | composite z-score [10] | composite z-score [11] | composite z-score [12] | z-score [13] | z-score [14] | z-score [15] | z-score [16] |
| --- | --- | --- | --- | --- | --- | --- | --- | --- | --- | --- | --- | --- | --- | --- | --- | --- |
| COCCOC(=O)N1C(=O)[C@@]2(c3cc(C#CCC(C(=O)OC)C(=O)OC)ccc31)[C@H](c1ccc(OCCO)cc1)N1[C@H](c3ccccc3)[C@H](c3ccccc3)OC(=O)[C@H]1[C@@H]2C(=O)N1CCN(c2ncccn2)CC1 | 1.27 | 0.588 (inactive) | -0.199 (inactive) | 1.35 (inactive) | 2.06 (inactive) | 1.82 (inactive) | 0.362 (inactive) | -0.108 (inactive) | 0.262 | -0.22 | 1.42 (inactive) | 0.824 | -2.25 | 2.08 (inactive) | -0.163 (inactive) | -0.0755 (inactive) |
| Cc1ccc(S[C@]2(C(=O)O)CC(=O)N(Cc3ccccc3Cl)[C@@H]2c2ccc(CO)cc2)cc1 | -0.739 | -0.399 (inactive) | -0.465 (inactive) | 0.0962 (inactive) | 1.42 (inactive) | 0.573 (inactive) | 0.21 (inactive) | 0.224 (inactive) | 0.148 | -0.0749 | 0.084 (inactive) | -0.0477 | -1.34 | -2.09 (inactive) | -0.181 (inactive) | -0.207 (inactive) |
| O=C1OCC=C[C@H]2OC34C=CCN(c5ccc(Cl)cc5)C(=O)[C@H]3N(CCCCCO)C(=O)[C@@H]4[C@@H]12 (stereo not given in full) | -0.46 | -1.1 (inactive) | -0.338 (inactive) | 0.193 (inactive) | -0.0963 (inactive) | 0.119 (inactive) | 0.602 (inactive) | 0.182 (inactive) | 0.0508 | 0.287 | -0.0492 (inactive) | -0.192 | -0.826 | -3.66 (inactive) | -0.11 (inactive) | -0.281 (inactive) |
| C=CCOC(=O)[C@@H]1[C@H]2C(=O)O[C@H](c3ccccc3)[C@H](c3ccccc3)N2[C@H](c2ccc(OCCOC(=O)[C@H]3C[C@H]4C(=O)N[C@@H](CCCCN(C)C)C(=O)N4[C@H]3c3cccc(OCCO)c3)cc2)[C@@]12C(=O)Nc1ccc(I)cc12 | -0.999 | 2.24 (inactive) | -0.302 (inactive) | 0.26 (inactive) | 2.57 (inactive) | 1.17 (inactive) | -0.0783 (inactive) | -0.0986 (inactive) | -0.209 | -0.202 | 1.78 (inactive) | 0.817 | -1.65 | -0.599 (inactive) | -0.426 (inactive) | -0.588 (inactive) |
| C=CC[C@@]1(C(=O)O)N=C(c2ccc(OCCCO)cc2)O[C@@H]1c1ccccc1 | 1.53 | -1.07 (inactive) | 0.753 (inactive) | 0.977 (inactive) | -0.568 (inactive) | 0.0596 (inactive) | -0.0277 (inactive) | 1.2 (inactive) | 1.4 | 0.559 | 0.759 (inactive) | 0.994 | -0.441 | -4.13 (inactive) | -0.106 (inactive) | -0.0411 (inactive) |
| Cc1ccc(F)cc1S(=O)(=O)N[C@@H]1CCN(Cc2ccc(Oc3ccccc3)cc2)C1 | -0.971 | -17.3 (active) | -0.627 (inactive) | 0.255 (inactive) | -0.177 (inactive) | -9.2 (active) | -5.2 (inactive) | -4.66 (inactive) | -0.942 | -0.13 | 0.401 (inactive) | -0.0723 | -0.954 | -5.64 (inactive) | 0.659 (inactive) | 0.735 (inactive) |
| O=C1c2ccccc2[C@](Cc2ccccc2I)(C(=O)NCc2ccccc2)[C@H](c2ccc(CO)cc2)N1C1CCCCC1 | -0.176 | -0.453 (inactive) | 0.485 (inactive) | -0.567 (inactive) | 0.214 (inactive) | -0.871 (inactive) | 0.852 (inactive) | -0.14 (inactive) | 0.489 | 0.182 | 0.353 (inactive) | 0.713 | -1.34 | -2.27 (inactive) | -0.353 (inactive) | -0.12 (inactive) |
| CCC[C@@H]1C[C@@]1(CCC)[C@@H](NP(=O)(c1ccccc1)c1ccccc1)c1ccc(Cl)cc1 | 0.405 | 1.3 (inactive) | -0.601 (inactive) | -1.09 (inactive) | 0.439 (inactive) | 0.525 (inactive) | -0.919 (inactive) | -0.26 (inactive) | -0.519 | -0.0374 | 0.337 (inactive) | -0.53 | -0.908 | -1.08 (inactive) | 0.946 (inactive) | 0.551 (inactive) |
| COCCCNC(=O)[C@@]1(Sc2ccc(C)cc2)CC(=O)N(C2Cc3ccccc3C2)[C@@H]1c1ccc(CO)cc1I | -0.0076 | -2.87 (inactive) | -2.79 (inactive) | -0.591 (inactive) | 0.196 (inactive) | -0.429 (inactive) | -0.0635 (inactive) | 0.0605 (inactive) | -2.31 | 0.108 | 0.0203 (inactive) | -0.314 | 0.701 | -2.28 (inactive) | 0.542 (inactive) | 0.94 (inactive) |
| C=CCOC(=O)[C@H]1[C@@H]2C(=O)O[C@@H](c3ccccc3)[C@@H](c3ccccc3)N2[C@@H](c2ccc(OCCOC(=O)[C@H]3C[C@H]4C(=O)N[C@@H](CCCC[N+](C)(C)C)C(=O)N4[C@H]3c3cccc(OCCO)c3)cc2)[C@]12C(=O)Nc1ccc(I)cc12 | -0.346 | 1.44 (inactive) | -0.0145 (inactive) | -2.44 (inactive) | 4.03 (inactive) | 2.44 (inactive) | 0.186 (inactive) | 0.57 (inactive) | 0.208 | -0.0373 | 0.261 (inactive) | 0.617 | -1.87 | 1.47 (inactive) | -0.714 (inactive) | -0.783 (inactive) |
